Experimental data: PubChem BioAssay AID651815 (National Center for Advancing Translational Sciences (NCATS), 2012)
Hit rate of the full screen: of about 2,100 compounds, about 1,100 (52%) were called active. Another 29% or so got no clear call; they are omitted. So high a share suggests a set chosen from earlier hits. The list shows a part of the results. Values without a mark were called inactive. Calls follow the shape of the dose curve; as a rule, active = well fitted inhibition curve with a large enough effect; inconclusive = small, poorly fitted or top-dose-only effect; inactive = no such curve, though single readings can be large or run the other way.

Biological target: DNA dC->dU-editing enzyme APOBEC-3F (Homo sapiens) (UniProt Q8IUX4)
Sequence (Q8IUX4 whole entry, looked up): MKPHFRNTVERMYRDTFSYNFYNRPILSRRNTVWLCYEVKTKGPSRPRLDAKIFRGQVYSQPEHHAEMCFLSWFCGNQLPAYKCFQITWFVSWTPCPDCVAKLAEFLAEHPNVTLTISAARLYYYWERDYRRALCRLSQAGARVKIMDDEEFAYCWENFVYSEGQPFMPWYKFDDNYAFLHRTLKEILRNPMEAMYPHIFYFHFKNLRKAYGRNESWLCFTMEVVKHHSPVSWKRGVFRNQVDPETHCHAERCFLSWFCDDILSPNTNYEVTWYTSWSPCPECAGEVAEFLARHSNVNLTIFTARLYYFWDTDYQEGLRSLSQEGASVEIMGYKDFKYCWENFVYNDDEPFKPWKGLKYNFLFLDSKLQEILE
Experiment: qHTS for inhibitors of Vif-A3F interactions: Cherry picks counterscreen; also: nearly all actives have a fitted effect of over 65% in size
Conditions: HeLa A3F-eYFP/Vif cells, eYFP fluorescence, 24 h; series mostly up to 46.1 µM; activity, negative = inhibitor: at the top concentration
How it was run: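 HeLa cells stably expressing A3F-eYFP and Vif, cultured overnight, then treated 24 h at 37 degrees C with compounds at several concentrations; yellow fluorescence (488 nm Ex/500-530 nm Em) imaged on Acumen; MG132 positive control.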
% is scaled to controls: 0 for no effect and ±100 for the full control effect; potency is read from the fitted curve at half-maximal effect.

Row | Compound | activity, negative = inhibitor | Potency
1 | CCc1ccc(NC(=O)c2sc3nc(C)c(C(=O)Nc4ccc(C)cc4C)c(-c4ccco4)c3c2N)cc1 | – | 16.4 µM (active)
2 | CCOc1ccccc1N1CC(c2nc3ccccc3n2Cc2c(C)cc(C)cc2C)CC1=O (stereo not drawn) | -29.7% | –
3 | CCc1ccc2nc(SCC(=O)N3CC(=O)Nc4ccccc43)c(C#N)cc2c1 | – | 14 µM (active)
4 | CCN(CC)c1ccc(C=NNc2ccc([N+](=O)[O-])cn2)cc1 | – | 10.3 µM (active)
5 | Oc1ccc(C2=NNC(=NCc3ccc4c(c3)OCO4)SC2)c(O)c1 | – | 4.98 µM (active)
6 | C[C@@H]1O[C@@H](O[C@@H]2C(=O)c3c(O)cc(O)cc3O[C@H]2c2ccc(O)c(O)c2)[C@H](O)[C@H](O)[C@H]1O | 4.26% [at 36.9 µM] | –
7 | O=Cc1sc(Nc2ccccc2)nc1Cl | – | 16.4 µM (active)
8 | COc1ccc(Cl)cc1NC(=O)CN(C)CC(=O)Nc1ccccc1N1CCOCC1 | – | 3.53 µM (active)
9 | CC1=Nc2ccc(C)cc2/C1=C/c1c(N)n2oc(C)cc2nc1=O | – | 20.6 µM (active)
10 | O=C(Cn1ncc(Cl)c(Cl)c1=O)Nc1ccc2c(c1)OCO2 | – | 15.8 µM (active)
11 | CCOC(=O)c1[nH]c(C)c(C(=O)Nc2ccc(C)cc2C)c1C | – | 2.23 µM (active)
12 | Cc1ccc(NC2=C(Cl)C(=O)N(C3CCCCC3)C2=O)cc1 | -2.36% | –
13 | c1cc(SC2CCCCC2)cc(-c2nc3cnccn3c2NC2CCCCC2)c1 | -24.5% | –
14 | COc1cc(Cl)c(C)cc1Nc1nc2ccccc2nc1NS(=O)(=O)c1ccccc1 | – | 1.46 µM (active)
15 | CC(C)n1cc(/C=C/c2cc[n+](C)cc2)c2ccccc21 | – | 0.0559 µM (active)
16 | CCOC(=O)c1c(-c2ccc(OC)cc2)csc1/N=C/C1=C(O)CCCC1=O | -3.87% | –
17 | COc1ccc(NC(=O)c2sc3nc4c(cc3c2N)CN(Cc2ccccc2)CC4)c(OC)c1 | – | 18.4 µM (active)
18 | COc1ccc(/C=N/NC(=O)c2cc3c(OC)ccc(OC)c3[nH]2)cc1O | – | 4.44 µM (active)
19 | COc1cccc2nccc(/C=C/c3ccc(N(C)C)cc3)c12 | – | 20.6 µM (active)
20 | CCn1nc(-c2ccccc2)c2nc3ccccc3nc21 | – | 20.6 µM (active)
21 | CN(/N=C/c1ccc(-c2ccc([N+](=O)[O-])cc2)o1)c1ccccc1 | – | 1.46 µM (active)
22 | CCOC(=O)c1[nH]c(C)c(C(=O)Nc2cc(OC)ccc2OC)c1C | – | 1.77 µM (active)
23 | COc1ccccc1/C=N/NC(=S)Nc1cccnc1 | -15.7% | –
24 | CCOC(=O)c1ccc(NC(=O)CSc2nc(-c3ccc(OC)cc3)cc(C(F)(F)F)c2C#N)cc1 | – | 23.1 µM (active)
25 | Cc1ccc2c(CC(=O)NCc3ccco3)coc2c1C | – | 9.94 µM (active)
26 | C=CCOC(=O)C1=C(C)NC(C)=C(C(=O)OCC=C)C1c1cn(-c2ccccc2)nc1-c1ccco1 | -10.3% [at 36.9 µM] | –
27 | CCOC(=O)/C(=C/C1=CC(=C/N(C)C)/C(=O)O1)C(C)=O | 2.81% | –

Row | Compound | activity, negative = inhibitor | Potency
28 | CN(C)c1ccc(/C=C2\SC(N3CCCCC3)=NC2=O)cc1 | – | 23.1 µM (active)
29 | COc1ccc(C(=O)C(C)[n+]2ccc(C)c3ccccc32)cc1[N+](=O)[O-] (stereo not drawn) | 0.317% [at 36.9 µM] | –
30 | COc1ccccc1NC(=O)c1sc2ncn(CC(=O)Nc3ccccc3)c(=O)c2c1C | – | 20.6 µM (active)
31 | CCc1cccc2cc3c(N)c(C(=O)Nc4ccc(S(=O)(=O)N5CCCC5)cc4)sc3nc12 | – | 6.27 µM (active)
32 | CCOc1cc(/C=C(/C#N)C(=O)Nc2ccc(O)cc2)cc(Br)c1O | – | 15.8 µM (active)
33 | O=C1c2cccc3c([N+](=O)[O-])c(O)cc(c23)C(=O)N1Nc1ccccc1 | – | 23.1 µM (active)
34 | CCOC(=O)N1CCC(Nc2nc3ccccc3nc2NS(=O)(=O)c2ccc(Cl)cc2)CC1 | – | 23.1 µM (active)
35 | Cc1ccc(NC(=O)/C=C/c2ccc([N+](=O)[O-])s2)cc1 | – | 10.3 µM (active)
36 | COc1ccc(NC(=S)Nc2ncccc2C)c(OC)c1 | -8.96% [at 36.9 µM] | –
37 | COc1ccc(OC)c(C2C=C(c3ccc(C)c(C)c3)Nc3nnnn32)c1 (stereo not drawn) | – | 4.98 µM (active)
38 | COCCNC(=S)N/N=C(\C)c1ccccc1O | 3.87% | –
39 | O=[N+]([O-])c1ccc(C2=Nc3cc(Cl)ccc3OC2)cc1 | -10.5% | –
40 | CCSc1nnc(-c2sc3nnc(-c4ccccc4)c(-c4ccccc4)c3c2N)o1 | – | 4.11 µM (active)
41 | O=C(NC(=S)N1CCc2ccccc21)c1ccco1 | -3.14% | –
42 | COc1ccc(/C=N/NC(=O)c2[nH]nc3c2CCc2ccccc2-3)cc1OC | – | 4.98 µM (active)
43 | O=S(=O)(Nc1nc2ccccc2nc1N1CCN(c2ccccn2)CC1)c1ccc(Cl)cc1 | – | 16.4 µM (active)
44 | CCn1c(SCC(=O)c2c[nH]c3ccccc23)nnc1-c1cccs1 | – | 18.4 µM (active)
45 | CC(C)c1ccc(NC(=O)Nc2cnccn2)cc1 | – | 17.7 µM (active)
46 | CC(=O)/C(=C\N(C)C)Sc1ccc(Cl)cc1 | 4.05% [at 36.9 µM] | –
47 | CC(C)COc1ccc(C(=O)N/C(=C/c2cccc([N+](=O)[O-])c2)C(=O)O)cc1 | -5.47% [at 36.9 µM] | –
48 | CN(C)S(=O)(=O)c1ccc(N2CCCC2)c(C(=O)N2CCN(S(=O)(=O)c3ccc(F)c(F)c3)CC2)c1 | 7.98% [at 36.9 µM] | –
49 | Cn1ccnc1Sc1nc2ccccc2nc1NS(=O)(=O)c1ccccc1 | – | 16.4 µM (active)
50 | ClCc1nc2ccccc2n1Cc1ccccc1 | – | 18.4 µM (active)
51 | Nc1ccc2nc(-c3ccccc3)c(-c3ccccc3)nc2c1 | -17.6% [at 36.9 µM] | –
52 | CCN(CC)c1ccc2cc(-c3nc4ccccc4n3C)c(=O)oc2c1 | – | 7.31 µM (active)
53 | COC(=O)C1C2CC3c4[nH]c5cc(OC)ccc5c4CCN3CC2CC(OC(=O)CC(C)=O)C1OC (stereo not drawn) | – | 18.4 µM (active)
